Most compounds without a hit are left out; they make up all but 7.4% or so of the library.
FLuc modulator: inhibits or activates purified firefly luciferase, miR-21 counter-screen. P08659. purified FLuc, Km substrates, luminescence inhibition. Potency, µM (titrated, usually from 57.5 µM), for inactives: at the top dose activity change, negative = inhibition, hits mostly inhibitors. 360,000 compounds, 6.9% hits. AID 588342;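 note: plate controls were vehicle for no effect and reference inhibitor for full effect; nearly all actives have a fitted effect of over 55% in size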
Target sequence (P08659 whole entry, looked up): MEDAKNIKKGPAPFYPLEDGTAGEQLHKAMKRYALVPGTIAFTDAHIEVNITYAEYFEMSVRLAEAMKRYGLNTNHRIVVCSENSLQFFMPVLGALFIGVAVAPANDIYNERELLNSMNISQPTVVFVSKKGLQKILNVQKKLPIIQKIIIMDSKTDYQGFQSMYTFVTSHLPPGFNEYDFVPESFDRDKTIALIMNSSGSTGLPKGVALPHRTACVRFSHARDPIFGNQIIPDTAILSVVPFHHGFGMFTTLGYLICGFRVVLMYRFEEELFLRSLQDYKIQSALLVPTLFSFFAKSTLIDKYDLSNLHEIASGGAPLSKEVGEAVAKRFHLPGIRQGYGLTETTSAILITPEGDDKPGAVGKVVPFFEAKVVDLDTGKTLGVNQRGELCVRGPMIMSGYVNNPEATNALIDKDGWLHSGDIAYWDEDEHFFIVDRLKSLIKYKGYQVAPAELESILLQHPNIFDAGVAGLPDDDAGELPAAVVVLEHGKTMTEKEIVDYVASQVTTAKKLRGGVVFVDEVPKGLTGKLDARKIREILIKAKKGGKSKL
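Purified P. pyralis luciferase (10nM final) with 10uM D-luciferin and 10uM ATP (Km levels) in 50mM Tris acetate pH 7.5, 10mM Mg acetate, 0.01% Tween-20, 0.05% BSA; qHTS 6-point titration, ~60 µM downward; luminescence read.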
ELG1 genotox: inducers of genotoxicity in HEK293T ELG1-luciferase cells | HEK293T ELG1-luciferase reporter, luminescence, 16 h | Potency, µM (titrated, usually from 46 µM), for inactives: top-dose activity change, positive = activation, actives largely listed as activators | 330,000 compounds, 1.3% hits | AID 504466; note: % of control where 0% means no effect; nearly all actives have a fitted effect of over 60% in size
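Luminescence read-out: rising ELG1-luciferase signal, reflecting elevated ELG1 protein under genetic stress, flags genotoxic compounds. Cells were treated for 16 hr at 37 °C before ONE-Glo detection.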
SMN2 splice up: enhancers of SMN2 splice variant expression; HEK293 SMN2-luciferase splicing reporter, luminescence, 30-36 h; 210,000 compounds, 2.8% hits; Potency, µM (highest dose often 46.1 µM), for inactives: at the highest dose activity change, positive = activation, actives largely listed as activators; note: % of control where 0% means no effect; nearly all actives have a fitted effect of over 55% in size
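qHTS luciferase splicing reporter: luminescence rises when SMN2 exon 7 is included in transfected HEK293 cells. Compound exposure lasted 30-36 h at 37C, with 4.5 mM final sodium butyrate as control, followed by a ONE-Glo read.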
Rab9 prom act: activates the Rab9 promoter | Potency, µM (doses to about 9.22 µM), for the others: top-dose activation, negative = inhibition, hits mostly activators | AID 485297 | 320,000 compounds, 2.8% hits | Huh7 Rab9 promoter-luciferase reporter, luminescence, 24 h; note: % of control where 0% means no effect; nearly all actives have a fitted effect of over 60% in size
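Huh7 cells stably carrying Rab9 promoter–luciferase reporter, plated 1500 cells/well, compound added after 2 h and incubated 24 h at 37 °C; luciferase luminescence then read after 10 min with detection reagent.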
NPC1 promoter act: activates the NPC1 promoter | Potency, µM (series often up to 9.22 µM), without a hit: top-dose activation, actives largely listed as activators | AID 485313 | 320,000 compounds, 2.4% hits | Huh7 NPC1 promoter luciferase reporter, 24 h; note: % of control where 0% means no effect; nearly all actives have a fitted effect of over 60% in size
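Cells: Huh7 expressing luciferase under the NPC1 promoter, 1500/well. Seeded 2 h, compound added, incubated 24 h at 37 °C. Luciferase reagent, 10 min ambient, then luminescence.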
Starred values were filed as active, the others as inactive; ? = inconclusive; nt = no result shown; [ ] = remark or other dose. Calls come from the whole dose curve; as a rule, active = well fitted curve in the direction sought with a large enough effect; inconclusive = small, poorly fitted or top-dose-only effect, or another doubt; inactive = no such curve, though single readings can be large; an effect the other way counts as inactive or inconclusive. Potency is the fitted concentration of half-maximal effect.

SMILES	FLuc modulator	ELG1 genotox	SMN2 splice up	Rab9 prom act	NPC1 promoter act
COc1cc(NC(=O)C(C)C)ccc1NC(=O)c1cc2ccccc2o1	7.6µM*	?	nt	3.2µM*	2.2µM*
COc1ccc(-c2cc(C(=O)Nc3ccccc3)on2)cc1	0.54µM*	?	?	3%	0%
Cc1nc2sc(C(=O)OC(C)C)c(N)c2c(C)c1C	-18%	14%	28%	4.5µM*	-20%
O=C(CCc1nnc(CCCCc2ccccc2)o1)N(CCO)Cc1ccccc1	-5%	-2%	nt	-2%	-2%
CCCC[C@]12Cc3cc(C#N)ccc3C(O1)c1c(cc(-c3ccccc3)oc1=O)O2	0%[11.5 µM]	nt	nt	-5%[1.84 µM]	0%[1.84 µM]
COc1ccc(/C=C/C(=O)NC(=S)Nc2ccc(S(N)(=O)=O)cc2)cc1	2%	0%	nt	-1%	-1%
COc1ccccc1C(=O)Nc1nc(-c2cccs2)c(NC(C)=O)s1	0.76µM*	9.2µM*	?	?	19%
Cc1cccc(NC(=O)c2cnc3sccn3c2=O)c1C	2.7µM*	4.1µM*	5.6µM*	1.1µM*	?
Cc1ccc(-c2nn(-c3ccccc3)cc2CO)cc1	15µM*	?	nt	?	?
COc1ccc2nc(C)cc(SCC(=O)NNC(=O)COc3ccccc3)c2c1	-3%	-4%	-7%	-3%	0%
Fc1ccc(C2=Nc3cccc4cccc(c34)N2)cc1	15µM*	1%	-14%	?	16%
O=C(Cn1nnc(-c2ccc(N3CCOCC3)cc2)n1)N1CCOCC1	11µM*	14%	nt	27%	?
CC(=O)NC(c1ccco1)c1cc(Br)c2cccnc2c1O (stereo not given)	1%	nt	nt	-27%	-5%
CC(=O)N1CCC2(CCN(Cc3cc(C(F)(F)F)cc(C(F)(F)F)c3)CC2)CC1	nt	nt	-13%	nt	nt
O=C(COC(=O)c1cccc(O)c1)Nc1nnc(-c2ccccc2)o1	-19%	3%	nt	-2%	0%
Clc1ccc(OCc2nnc(-c3ccccc3Br)o2)cc1	?	7%	2%	13%	10%
Cc1ccccc1NCc1nc2ccccc2n1C	4.3µM*	4.1µM*	nt	2µM*	1.4µM*
CN(C)c1ccc(/C=N/NC(=O)c2cc(=O)[nH]c3ccccc23)cc1	-13%	5%	nt	-1%	-3%
Cc1ccc2oc(-c3cccc(NC(=O)c4ccc(Br)o4)c3)nc2c1	21µM*	?	16%	11%	9%
O=C(O)CN1C(=O)/C(=C\c2ccc(OC(=O)c3ccco3)cc2)SC1=S	7.6µM*	-2%	nt	-6%	3%
CC1CCCN(c2ncnc3c2cnn3-c2ccc(Cl)cc2)C1 (stereo not given)	0.095µM*	1%	nt	-29%	-38%
COc1ccc(OC)c(-c2csc(NC(=O)Cc3cccs3)n2)c1	13µM*	0%	-22%	-3%	-4%
Cc1cc(N2CCCCC2)nc2ccc(NC(=O)CCC(=O)NCCC(C)C)cc12	7.6µM*	?	65%	3.2µM*	?
Nc1ccccc1SSc1ccccc1N	11µM*	10%	nt	6%[1.84 µM]	0%
COc1ccc(Cn2c(-c3ccc(Br)cc3)c[n+]3ccccc23)cc1	11µM*	17%	11µM*	9%	1%
SMILES	FLuc modulator	ELG1 genotox	SMN2 splice up	Rab9 prom act	NPC1 promoter act
CCc1ccc(-c2nc(CCl)cs2)cc1	3.8µM*	?	nt	?	?
Cc1cccc(Nc2nnc(SCC(=O)Nc3ccccc3[N+](=O)[O-])s2)c1	7.6µM*	-5%	3%	12%	3%
Nc1cnn(C2OC(CO)C(O)C2O)c(=O)n1 (stereo not given)	3%	-10%	?	3%	0%
CC(=O)N1c2ccccc2C(=O)C1N(C)c1ccc(C)cc1 (stereo not given)	-7%	2%	nt	13%	-3%
Cc1ccc(-c2nc(C#N)c(NCC3CCCO3)o2)cc1 (stereo not given)	21µM*	?	13µM*	?	?
O=C(COc1ccc(Cl)cc1Cl)NC(=O)NC1CCCC1	9.5µM*	?	nt	?	?
O=C(O)c1ccc(/C=N/NC(=O)c2cc3c(ccc4ccccc43)o2)cc1	6µM*	0%	nt	11%	-2%
COc1ccc(C2=NN(C(C#N)c3ccc(OC)c(OC)c3)C(c3ccccc3)C2)cc1 (stereo not given)	12µM*	5.8µM*	95%	?	14%
c1ccc(-c2nc(-c3cccs3)c(NC3CCCCC3)o2)cc1	nt	nt	-1%	nt	nt
CC1=NN(c2nc(-c3ccc(C)cc3)cs2)C(=O)C1N=Nc1cccc(C)c1 (stereo not given)	?	1%	1%[1.84 µM]	?	28%
COC(=O)c1ccc2nc(Nc3nc4ccc(F)cc4s3)sc2c1	4.8µM*	?	-93%	-21%	-19%
C(=N\Nc1nc(-c2ccccc2)cs1)/c1cccnc1	21µM*	5.2µM*	22µM*	2.2µM*	3.2µM*
O=C(COC(=O)c1ccc(F)c(S(=O)(=O)N2CCOCC2)c1)c1ccc(Cl)cc1	8.5µM*	-1%	nt	2%	-2%
Cc1oc2ncn(C)c(=O)c2c1C(=O)N1CCN(c2ccc(Cl)cc2)CC1	-6%	nt	nt	nt	nt
Cc1ccc(C(=O)Nc2cccc(-c3nc4ccccc4o3)c2)c(Cl)c1	?	nt	-2%	nt	nt
O=C(O)c1cc(C(=O)C(=O)c2cc(C(=O)O)c(O)c3ccccc23)c2ccccc2c1O	nt	nt	-2%[9.22 µM]	nt	nt
COc1ccc(/C=C2\CCn3c2nc2ccccc2c3=O)cc1OC	8.5µM*	?	nt	2.5µM*	3.5µM*
Cc1c(Cl)cccc1-n1c(SCC(=O)NCc2ccccc2)nc2n[nH]c(C)c2c1=N	0%	nt	nt	nt	nt
COc1ccc(-c2nc3cnc(OC)nc3n(C3CC3)c2=O)cc1	nt	nt	-12%	nt	nt
Cn1nnnc1SCc1ccc(C(=O)Nc2ccccc2F)cc1	?	?	2%	?	?
CN(C)S(=O)(=O)c1cccc(NC(=O)COC(=O)c2cc(=O)c3ccccc3o2)c1	-5%	3%	nt	-3%	-1%
Cc1sc(NC(=O)c2sc3nc4c(C)cccc4cc3c2N)c(C#N)c1C	0.54µM*	?	-4%	?	26%
CCOC(=O)C1CCCN(C2=NC(=O)/C(=C/c3ccc(OC)cc3)S2)C1 (stereo not given)	-11%	0%	nt	2%	-1%
COc1ccc(OCc2ccc(-c3nc(C#N)c(NCc4ccc(F)cc4)o3)o2)cc1	1%	nt	nt	nt	nt
c1ccc(-c2nc(-c3ccccn3)no2)cc1	0.54µM*	?	0.5µM*	?	0.11µM*
CC(=O)Nc1ccc2c(c1)ncn2C	5%	6%	-31%	-3%	-1%
O=C(Cc1ccccc1[N+](=O)[O-])Nc1nccs1	-12%	-3%	nt	4%	0%
O=C1C2C3C=CC(C4CC34)C2C(=O)N1/N=C/c1ccc(-c2ccc(Cl)cc2[N+](=O)[O-])o1 (stereo not given)	-18%	-6%	-16%	-4%	0%
